Compound activity: PubChem BioAssay, Johns Hopkins Ion Channel Center
Most compounds without a hit are left out; they make up all but 1.6% or so of the library.
KCNQ2 block – inhibitors of rat KCNQ2 potassium channel; AID 2156; CHO-K1 KCNQ2, FluxOR thallium flux, 20 min; stronger effect = lower value; B-score at 10 µM; 1.1% of 310,000 active; O88943;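 active = fluorescence ratio B-score at most minus 3 library SDs, with starting brightness B-score within 2 library SDs, cut at about -5.5 in these data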
KCNQ2 enhance – enhances the rat KCNQ2 potassium channel | O88943 | CHO-K1 KCNQ2, FluxOR thallium flux fluorescence; stronger effect = higher value | B-score at 10 µM | 0.54% of 310,000 active | AID 2239;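 active = fluorescence ratio B-score at least 3 SD of library B-scores, with initial fluorescence B-score within 3 of them, cut at about 5.3 in these data; same plate scores as AID 2156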;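 note: B-score of peak minus minimum over baseline fluorescence ratio after K+ and Tl+ stimulus; positive B-score means potentiation of KCNQ2 with more thallium influx and brighter signal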
Kir21 confirm – confirmation of mouse Kir2.1 potassium channel inhibitors. shares compounds with KCNQ2 enhance. Kir2.1-expressing cells, FluxOR thallium flux fluorescence; stronger effect = lower value. Tl flux remaining, % of negative control (stronger effect = lower value), % at 10 µM. 41% of 2,300 active. AID 2032;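 active = Primary-screen hit whose thallium flux fell at least 3 control SD below untreated wells in both duplicates, with normal baseline fluorescence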;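 note: 0% = blank wells without stimulus and 100% = stimulated no-compound controls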
HEK293 ctr – counter-screen for Kir2.1 inhibitors: effect in parental HEK293 cells | shares compounds with KCNQ2 enhance | FluxOR thallium flux fluorescence; 0% = unstimulated blank wells | FluxOR signal as % of negative control (100 = no effect), % at 10 µM | 19% of 2,300 active | AID 2105;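 active = dye signal at least 3 control SD above or below untreated wells in both duplicates, raw fluorescence within 3, either direction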;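 note: percent is based on the flux ratio of peak minus minimum fluorescence over baseline F0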
CHO-K1 Tl ctr – counter-screen for KCNQ2 potentiators: effect in parental CHO-K1 cells. shares compounds with KCNQ2 enhance. FluxOR thallium flux fluorescence; zero = vehicle mean+3SD, 100% = vehicle-minus-blank window. activity increase over 3SD of controls, % at 10 µM. 43% of 1,200 active. AID 2282;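 active = signal rise of at least 3 SD above the untreated control mean, in both duplicate wells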;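 note: counter screen of KCNQ2 potentiator hits so any rise reflects channel-independent effects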
KCNQ1 sel pot – selectivity of KCNQ2 potentiators: effect on human KCNQ1; shares compounds with KCNQ2 enhance; CHO KCNQ1 stable, FluxOR thallium flux fluorescence; beyond 3SD, as % of vehicle-control signal; activation over 3SD threshold, % at 10 µM; 28% of 1,200 active; AID 2283;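 active = fluorescence ratio rise of at least 3 SD of vehicle wells above their mean, in both replicate wells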;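 note: 0% = vehicle mean plus 3 SD and 100% = vehicle minus unstimulated blank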
Target sequence (P51787 whole entry, looked up): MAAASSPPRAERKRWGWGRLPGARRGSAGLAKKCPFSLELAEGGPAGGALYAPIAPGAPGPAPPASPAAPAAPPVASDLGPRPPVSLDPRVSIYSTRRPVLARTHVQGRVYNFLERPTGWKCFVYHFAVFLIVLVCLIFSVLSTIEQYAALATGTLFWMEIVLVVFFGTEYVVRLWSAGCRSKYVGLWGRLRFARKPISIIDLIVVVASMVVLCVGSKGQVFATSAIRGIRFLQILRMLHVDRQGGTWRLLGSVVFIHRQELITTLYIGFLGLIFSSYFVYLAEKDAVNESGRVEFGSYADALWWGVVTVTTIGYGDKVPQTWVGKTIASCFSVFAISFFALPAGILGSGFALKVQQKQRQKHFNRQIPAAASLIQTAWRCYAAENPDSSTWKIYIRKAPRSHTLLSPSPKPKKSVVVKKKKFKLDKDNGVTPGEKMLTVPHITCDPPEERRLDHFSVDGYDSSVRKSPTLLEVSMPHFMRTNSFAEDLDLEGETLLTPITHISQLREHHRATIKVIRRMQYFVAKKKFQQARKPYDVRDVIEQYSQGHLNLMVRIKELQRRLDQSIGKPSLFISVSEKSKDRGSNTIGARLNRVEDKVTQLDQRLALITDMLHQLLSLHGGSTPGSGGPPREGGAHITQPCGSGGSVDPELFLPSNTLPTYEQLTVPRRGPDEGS
KCNQ2 pot conf – confirmation of rat KCNQ2 potassium channel potentiators | 68% of 1,200 active | AID 2287 | shares compounds with KCNQ2 enhance | CHO-KCNQ2 cells, FluxOR thallium flux fluorescence | potentiation, less the hit threshold, % at 10 µM;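 active = fluorescence ratio rising 3 SD or more over the vehicle control mean in both replicates, plus primary screen hit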;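 note: peak minus minimum thallium fluorescence divided by baseline after K/Tl stimulus; 0% = vehicle mean plus 3 SD and 100% = vehicle minus unstimulated blank difference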
Kir2-1 sel – mouse Kir2.1 off-target activity of KCNQ2 potentiators; 2% of 1,200 active; shares compounds with KCNQ2 enhance; HEK293 Kir2.1, FluxOR thallium flux fluorescence; activity over 3SD threshold, % at 10 µM;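 active = fluorescence ratio rise of at least 3 SD above the vehicle-control mean, seen in both replicates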;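 note: 0% = vehicle mean plus 3 SD and 100% = vehicle minus no-stimulus blank window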
KCNQ2 W236L MoA – KCNQ2 potentiators acting on retigabine-insensitive rat KCNQ2 W236L mutant; shares compounds with KCNQ2 enhance; CHO KCNQ2-W236L, automated patch clamp current; current increase over 3SD of negative controls (%), stronger effect = higher value, % at 25 µM; 10% of 940 active;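 active = current increase at least 3 SD of the untreated controls above them in both duplicate recordings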
An asterisk follows results filed as active; i = inactive; . = no result given.

SMILES | KCNQ2 block | KCNQ2 enhance | Kir21 confirm | HEK293 ctr | others
COc1ccc(/C=C2\N=C(c3ccccc3)NNC2=O)cc1 | i | . | . | .
Cc1ccc(C(=O)Nc2cccc(C(=O)O)c2)cc1 | i | 1.5 | . | .
CCN(c1nc(C)cc(OC)n1)S(=O)(=O)c1ccccc1 | i | . | 56%* | 74%*
Cc1cc(C)nc(/N=C(\NC(=O)C(C)(C)C)Nc2ccccc2)n1 | i | 1.3 | . | .
COc1cc(/C=N/O)ccc1OCc1ccc(Cl)cc1 | i | . | . | .
COc1cccc(NC(=O)c2nc(SC)ncc2Cl)c1 | i | 0.34 | . | .
CC1CCc2cc(F)ccc2N1C(=O)c1ccc2c(c1)OCO2 (configuration not stated) | i | . | . | .
Cc1cc(NC(=O)CSc2ncnc3sc(C)c(C)c23)no1 | i | . | . | .
Cc1cccc(CS(=O)(=O)c2ncc(Cl)c(C(=O)NCc3ccccc3)n2)c1 | i | . | . | .
Cc1ccc(NC(=O)CCOc2ccccc2)c(C)c1 | i | 6* | i | i | CHO-K1 Tl ctr=-6;KCNQ1 sel pot=49*;KCNQ2 pot conf=5.5*;Kir2-1 sel=-22;KCNQ2 W236L MoA=i
COc1cc(CNCc2ccccn2)ccc1OCc1ccc(Cl)cc1Cl | i | . | 26%* | i
Cc1cc(C)n(C(C)CC(=O)Nc2ccc3c(c2)OCCO3)n1 (configuration not stated) | i | 0.34 | . | .
CCOC(=O)c1ccccc1NC(=O)COC(=O)C(CCSC)NC(=O)COc1ccccc1 (configuration not stated) | i | . | . | .
Nc1[nH]n2c(=O)cc(-c3ccccc3)nc2c1N=Nc1ccccc1 | i | 6.6* | i | i | CHO-K1 Tl ctr=-28;KCNQ1 sel pot=-25;KCNQ2 pot conf=9.8*;Kir2-1 sel=-21;KCNQ2 W236L MoA=i
CC1CCN(c2ccccc2NC(=S)NC(=O)c2cccs2)CC1 | i | . | . | .
CC(=NC(C)C)C1=C(O)C(C)OC1=O (configuration not stated) | i | . | . | .
CC1Cc2ccccc2N1C(=S)NC(=O)C1(C)CC1(Cl)Cl (configuration not stated) | i | 7.2* | i | 272%* | CHO-K1 Tl ctr=-5;KCNQ1 sel pot=-9;KCNQ2 pot conf=26*;Kir2-1 sel=-14;KCNQ2 W236L MoA=i
O=C(NCc1ccc2c(c1)OCO2)c1nc(S(=O)(=O)Cc2ccccc2F)ncc1Cl | i | . | . | .
O=C(CN1CCN(c2ccccn2)CC1)Nc1ccccc1Br | i | . | . | .
O=C(NC(=S)Nc1ccccc1Cl)c1csnn1 | i | 15* | i | 408%* | CHO-K1 Tl ctr=79*;KCNQ1 sel pot=-19;KCNQ2 pot conf=72*;Kir2-1 sel=-18;KCNQ2 W236L MoA=i
CN(C)c1nc(/C=C(\C#N)C(N)=O)c(Cl)n1-c1ccc(F)cc1 | i | 0.02 | . | .
Cn1nnnc1SCc1csc(C2C(C#N)=C(N)OC3=C2C(=O)CCC3)c1 (configuration not stated) | i | . | . | .
O=C(CSc1nc(N2CCCCC2)nc(N2CCCCC2)n1)c1ccccc1 | i | 32* | i | i | CHO-K1 Tl ctr=-6;KCNQ1 sel pot=38*;KCNQ2 pot conf=20*;Kir2-1 sel=-28;KCNQ2 W236L MoA=i
O=C(Nc1cccc2c1CCCC2)c1ccccc1Cl | i | 0.46 | . | .
Cc1c(S(=O)(=O)N2CCN(c3cccc(C(F)(F)F)c3)CC2)c(=O)n(C)c(=O)n1C | i | 9.6* | i | i | CHO-K1 Tl ctr=5.5*;KCNQ1 sel pot=51*;KCNQ2 pot conf=-22;Kir2-1 sel=-39
SMILES | KCNQ2 block | KCNQ2 enhance | Kir21 confirm | HEK293 ctr | others
FC(F)(F)c1cccc(Cn2c3[n+](c4ccc(C(F)(F)F)cc42)CCCCC3)c1 | i | . | . | .
O=C(c1ccc(COCC(F)(F)F)o1)N1CCCC1 | i | . | . | .
Oc1ccc(Cc2ccc(Cl)cc2)c(O)c1 | i | 5.6* | i | i | CHO-K1 Tl ctr=106*;KCNQ1 sel pot=-9;KCNQ2 pot conf=-10;Kir2-1 sel=-48
Cc1ccc(NC(=O)C(Cc2ccccc2)n2cccc2)cc1 (configuration not stated) | i | . | . | .
Oc1ccccc1/C=N/NC(=S)NC1CC2C=CC1C2 (configuration not stated) | i | 1.4 | . | .
COc1cccc(OC)c1C(=O)NNS(=O)(=O)c1ccc2ccccc2c1 | i | 2.2 | . | .
COC(=O)c1c(NS(C)(=O)=O)sc2c1CCCC2 | i | 0.04 | . | .
Cc1nn(Cc2ccccc2)c(C)c1NC(=O)CSc1nnc(-c2cc(Cl)ccc2O)n1C | i | 0.52 | . | .
O=C(NCc1cccc(C(F)(F)F)c1)C1CCC(=O)N(C2CCCCCC2)C1 (configuration not stated) | i | 1.7 | . | .
CS(=O)(=O)c1ccc(-c2nnc(NC(=O)c3ccco3)o2)cc1 | i | 0.06 | . | .
Cc1[nH]n(-c2ccccc2)c(=O)c1Sc1ccc(Cl)cc1 | i | 1.1 | . | .
CN(CC(=O)Nc1cccc(F)c1)C(=O)CC1CCCCC1 | i | . | . | .
CCCn1c2ccccc2c2cnn(CC(=O)N3CCN(C4CCCCC4)CC3)c(=O)c21 | i | 9* | i | i | CHO-K1 Tl ctr=-7;KCNQ1 sel pot=35*;KCNQ2 pot conf=20*;Kir2-1 sel=-46;KCNQ2 W236L MoA=i
Cc1sc2nc(CN3CCOCC3)[nH]c(=S)c2c1C | i | 19* | i | 412%* | CHO-K1 Tl ctr=-13;KCNQ1 sel pot=-8;KCNQ2 pot conf=101*;Kir2-1 sel=-9;KCNQ2 W236L MoA=i
COc1ccc(CNC(=O)CN(C)Cc2ccc(SC)cc2)cc1 | i | . | i | i
COc1ccc(CNC(=S)NC2CCCC2)cc1 | i | 0.39 | . | .
OCCCn1c(C2CCCN2c2nc(-c3ccc(F)cc3)cs2)nc2cc(Cl)c(N3CCCCC3)cc21 (configuration not stated) | i | 10* | i | i | CHO-K1 Tl ctr=-13;KCNQ1 sel pot=-8;KCNQ2 pot conf=55*;Kir2-1 sel=-25;KCNQ2 W236L MoA=i
COc1ccc(OC)c(NC(=O)c2ccc(Cl)cc2)c1 | i | 6.5* | i | i | CHO-K1 Tl ctr=-10;KCNQ1 sel pot=-12;KCNQ2 pot conf=9.8*;Kir2-1 sel=-27;KCNQ2 W236L MoA=i
O=c1[nH]cc(I)cc1I | i | 7.4* | i | i | CHO-K1 Tl ctr=133*;KCNQ1 sel pot=32*;KCNQ2 pot conf=-20;Kir2-1 sel=-36
CC(C)c1ccc(C(C)NCCS(=O)(=O)c2ccc(Cl)cc2)cc1 (configuration not stated) | i | . | 56%* | i
Cc1ccc(NC(=O)CSCC(=O)N(C)CC(=O)Nc2cccc3ccccc23)cc1 | i | . | . | .
CC(C)c1nc(SCC(=O)c2ccc(F)cc2)c2ccccc2n1 | i | 11* | i | i | CHO-K1 Tl ctr=-9;KCNQ1 sel pot=-4;KCNQ2 pot conf=36*;Kir2-1 sel=-40;KCNQ2 W236L MoA=i
O=C(NC(=S)NCC1CCCO1)c1ccc([N+](=O)[O-])cc1 (configuration not stated) | i | 0.68 | . | .
NC(N)=N/N=C/c1ccc(OCc2ccccc2)cc1 | -6.8* | -6.8 | 16%* | i
O=[N+]([O-])c1ccc(NCc2ccc(Cl)cc2)nc1 | i | 0.01 | . | .
